RORg inh = qHTS for inhibitors of ROR gamma transcriptional activity. Nuclear receptor ROR-gamma (Mus musculus), P51450. Drosophila S2 Gal4-RORgamma UAS-luciferase reporter, 20 h. Potency, µM (highest dose often 53.6 µM), without a hit: top-dose activity change, negative = inhibition, most hits filed as inhibitors. 5.4% of 310,000 active. AID 2551, 2010; further: potency means the concentration at half of the fitted maximal effect; nearly all actives have a fitted effect of over 60% in size
Target sequence (P51450 whole entry, looked up, the tested form may be a part): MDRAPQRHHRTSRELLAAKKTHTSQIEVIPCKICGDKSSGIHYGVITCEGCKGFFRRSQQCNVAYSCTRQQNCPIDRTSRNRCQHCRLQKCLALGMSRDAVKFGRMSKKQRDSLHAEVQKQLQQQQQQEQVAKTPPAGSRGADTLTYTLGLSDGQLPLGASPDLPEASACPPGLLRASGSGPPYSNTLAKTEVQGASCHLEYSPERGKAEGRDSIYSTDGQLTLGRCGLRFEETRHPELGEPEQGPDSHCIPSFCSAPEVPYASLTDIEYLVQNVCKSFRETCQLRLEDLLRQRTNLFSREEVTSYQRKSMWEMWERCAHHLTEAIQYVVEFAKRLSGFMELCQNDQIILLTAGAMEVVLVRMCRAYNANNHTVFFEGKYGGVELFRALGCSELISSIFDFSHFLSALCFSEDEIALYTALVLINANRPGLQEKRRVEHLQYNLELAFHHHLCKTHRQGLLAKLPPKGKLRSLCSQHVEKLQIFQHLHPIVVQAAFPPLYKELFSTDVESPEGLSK
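A Gal4/UAS one-hybrid system in insect cells: metallothionein-promoter Gal4–ROR gamma fusion plus Photinus luciferase reporter. Copper sulfate 700 uM final, 20 hr ambient incubation, luminescent detection after 10 min with reagent.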
IL-1B inflam inh = qHTS for Inhibitors of Inflammasome Signaling: IL-1-beta AlphaLISA Primary Screen; THP-1 LPS/ATP IL-1B secretion, AlphaLISA, 16 h; active compounds read low; activity change, % at 57.5 µM; 4.7% of 360,000 active; AID 743279, 2014; in the data active means activity change below about -50%; inconclusive means mostly about -30% to -49%
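Secreted IL-1B measured by AlphaLISA bead assay after 16 h compound exposure of THP-1 cells; compounds (final up to 57.5 uM) added 1 h before LPS (250 ng/mL) and ATP (1.25 mM) stimulation; lower signal means less secretion.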
Gal4-VP16 FLuc = VP16 counterscreen qHTS for inhibitors of ROR gamma transcriptional activity. Potency, µM (titrated, usually from 53.6 µM), for inactives: top-dose activity, negative = inhibition, hits mostly inhibitors. Drosophila S2 Gal4-VP16 UAS-luciferase, luminescence, 20 h. AID 2546, 2010. 3.5% of 310,000 active;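 further: Gal4-VP16 expression switched on by copper sulfate through the metallothionein promoter; potency means the concentration at half of the fitted maximal effect; nearly all actives have a fitted effect of over 50% in size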
TDP1 cell CPT = qHTS for Inhibitors of human tyrosyl-DNA phosphodiesterase 1 (TDP1): qHTS in cells in presence of CPT; AID 686979, 2013; chicken DT40 Tdp1-/-;hTDP1 cells + 20 nM CPT, ATP luminescence, 48 h; 12% of 420,000 active; Potency, µM (top dose mostly 46.2 µM), inactives show top-dose activity change, negative = growth inhibition, most hits filed as inhibitors; further: potency means the concentration at half of the fitted maximal effect; nearly all actives have a fitted effect of over 55% in size
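Chicken DT40 Tdp1-/- cells stably complemented with human TDP1 were seeded at 400 cells/well in medium containing 20 nM camptothecin, exposed to pin-transferred compounds, and grown at 37 °C for at least 48 hr. Viability was read as ATP luminescence.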
DT40 TDP1 no CPT = qHTS for Inhibitors of human tyrosyl-DNA phosphodiesterase 1 (TDP1): qHTS in cells in absence of CPT | DT40 Tdp1-/- hTDP1 cells, no CPT, ATP luminescence, 48 h | Potency, µM (series often up to 46.2 µM), inactives show at the highest dose activity change, negative = growth inhibition, actives largely listed as inhibitors | 15% of 420,000 active | AID 686978, 2013; further: potency means the concentration at half of the fitted maximal effect; nearly all actives have a fitted effect of over 55% in size
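Chicken DT40 Tdp1-/- cells stably complemented with human TDP1 were seeded at 400 cells/well with DMSO in place of 20 nM camptothecin. After compound pinning, cells grew at least 48 hr at 37 °C; viability read by CellTiter-Glo luminescence.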
ELG1 DNA repair = qHTS screen for small molecules that inhibit ELG1-dependent DNA repair in human embryonic kidney (HEK293T) cells expressing luciferase-tagged ELG1 | HEK293T ELG1-luciferase reporter, luminescence, 16 h; DNA damage induced by 5-fluorouridine | Potency, µM (series often up to 46.1 µM), without a hit: at the top dose activity change, negative = inhibition, hits mostly inhibitors | 2.3% of 330,000 active | AID 504467, 2011; further: potency means the concentration at half of the fitted maximal effect; nearly all actives have a fitted effect of over 55% in size
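Overnight (16 hr) co-exposure of 2,000 cells/well to 5-fluorouridine and compound at 37 °C preceded detection. Luciferase was quantified via ONE-Glo luminescence; loss of signal denotes inhibition.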
* = called active by the depositor; ? = inconclusive; . = no result given; [ ] = remark or other dose. Compounds with a hit are over-represented: about 21% of the library has one in this group of screens. Unless noted, the call rests on the fitted dose curve; in most records, active means well fitted curve in the direction sought with a large enough effect; inconclusive means small, poorly fitted or top-dose-only effect, or another doubt; inactive means no such curve, though single readings can be large; an effect the other way counts as inactive or inconclusive. On the % scale 0 is the no-effect control and ±100 the full control effect.

SMILES | RORg inh | IL-1B inflam inh | Gal4-VP16 FLuc | TDP1 cell CPT | DT40 TDP1 no CPT | ELG1 DNA repair
COc1ccccc1NS(=O)(=O)c1ccc(C)c(NC(=O)C2CCCO2)c1 (stereo unspecified) | . | -5 | . | -15% | ? | 26%
CCc1nnc(NC(=O)c2cccc(S(=O)(=O)N3CCN(C(C)=O)CC3)c2)s1 | . | 4 | . | 1% | 1% | 10%
O=C(NCCc1ccc(C(F)(F)F)cc1)c1ccc(Cl)nc1 | ? | -9 | -1% | -25% | -19% | 14%
Cc1c(C(=O)NC2CCCc3ccccc32)oc2ccc(S(=O)(=O)N3CCCC3)cc12 (stereo unspecified) | -9% | 36 | -7% | 8.2µM* | ? | -4%
CNc1ccc(-c2cc(OC)ccc2OC)cn1 | . | -6 | . | -15% | -14% | .
COc1ccccc1C(C[N+](=O)[O-])c1c[nH]c2ccccc12 (stereo unspecified) | -16% | -89* | -9% | ? | ? | ?
CCOC(=O)C1CCCCN1Cc1cccc(F)c1 (stereo unspecified) | -22% | 22 | 5% | 3% | 1% | 15%
CCCCCCCCCCCC1N=C(N)NC(CCCO)=C1C(=O)OC (stereo unspecified) | . | ? | . | 5.8µM* | 3.7µM* | .
CC(=O)c1cccc(Nc2cc(C)nc3c(C)cc(C)cc23)c1 | 3% | -53* | -18% | ? | 15µM* | 13%
N#Cc1cccc(S(=O)(=O)N2CCN(S(=O)(=O)c3ccc4c(c3)OCCO4)CC2)c1 | . | . | . | 11% | -1% | .
Cc1ccc(N2CCN(C(=O)c3cc(S(=O)(=O)N4CCCCC4)c[nH]3)CC2)c(C)c1 | . | . | . | 16µM* | 16µM* | .
CC(C)[C@@H](CC(=O)N[C@@H]1CCNC[C@H]1C(=O)N[C@H](CC(=O)N[C@@H](CCC(=O)O)CC(=O)O)Cc1c[nH]c2ccccc12)NC(=O)C[C@H](CO)NC(=O)[C@@H]1CCCC[C@H]1N | 15% | . | 2% | . | . | .
O=C(Nc1cc(OC(=O)C(F)(F)F)c2nonc2c1OC(=O)C(F)(F)F)C(F)(F)F | . | . | . | 10µM* | 11µM* | .
COc1ccc(CNC(=O)C2CCN(c3nnc(C)c4c(C)n(-c5ccc(C)cc5)nc34)CC2)cc1 | . | . | . | ? | 16µM* | .
CCCN1CCC(=O)N([C@H](CSc2ccc(OC)cc2)c2ccccc2)CC1 | 9% | 12 | 6% | ? | 16µM* | ?
Cn1c(=O)c2c(nc(Br)n2CC(=O)C23CC4CC(CC(C4)C2)C3)n(C)c1=O | 20% | -6 | -2% | 23µM* | 18µM* | 15µM*
Cc1noc(C)c1C(=O)OCC(=O)NCCC1=CCCCC1 | 14% | 16 | 4% | -16% | -17% | 3%
C#CCOc1ccc(/C=C2/C(=O)ON=C2C)cc1Cl | 2% | -14 | -2% | ? | 18µM* | 11%
Cc1cc(C)c(S(=O)(=O)N2CCCCC2)c(C)c1N(C)S(=O)(=O)c1ccccc1 | 18% | ? | 3% | 12µM* | ? | -19%
CCc1cccc(CC)c1NC(=S)Nc1cccc(Cl)c1Cl | ? | 21 | 3% | 18µM* | ? | -11%
CC(=O)c1ccc(N2CCN(C(=O)C3CCN(S(=O)(=O)Cc4ccccc4)CC3)CC2)cc1 | 35% | 14 | -22% | -24% | ? | 18µM*
CC1(C(=O)NCc2ccccn2)CCN1C(=O)Cc1ccc(Cl)cc1Cl (stereo unspecified) | . | 30 | . | -11% | -18% | .
CCCCn1c(N)c(N(CC)C(=O)C2=NN(c3ccccc3)C(=O)CC2)c(=O)[nH]c1=O | . | -7 | . | 11% | 0% | 19%
Cc1ccc(C)c(Nc2nc(N)c3ccccc3n2)c1 | -7% | . | ? | ? | 18µM* | ?
COCCNc1nc(NCc2cnc(C)cn2)c2sccc2n1 | . | 0 | . | -19% | -19% | .
SMILES | RORg inh | IL-1B inflam inh | Gal4-VP16 FLuc | TDP1 cell CPT | DT40 TDP1 no CPT | ELG1 DNA repair
CC1Cc2nc(SCC(=O)N3CCCCC3)n(C)c(=O)c2S1 (stereo unspecified) | . | 4 | . | -4% | ? | .
COCCNC(=O)C1(C(F)(F)F)C/C(=C\Cc2ccccc2)CCCO1 (stereo unspecified) | -37% | . | ? | . | . | .
Cc1cc(C)cc(CC(=O)N2CCC2(C)C(=O)NS(=O)(=O)c2ccc(Br)cc2)c1 (stereo unspecified) | . | 12 | . | -3% | -1% | .
Cc1c(C)c2ccc(OCC(=O)Nc3cccnc3)c(C)c2oc1=O | 1% | 9 | 17% | ? | 18µM* | ?
Cc1ccc(NC(=O)C2CCN(c3cnccn3)CC2)cc1C | 20% | 6 | -7% | 1% | 0% | 6%
O=C(Nc1ccc2nc[nH]c2c1)c1ccco1 | -25% | 0 | ? | -29% | -16% | ?
CC(C)(C)N1C(=O)c2ccc(C(=O)Nc3ccc(O)cc3)cc2C1=O | -46% | ? | ? | ? | 16µM* | 11%
C#Cc1ccc([C@H]2C=C(C(=O)N3CCN(Cc4ccccc4)CC3)O[C@@H](OCc3ccc(CO)cc3)C2)cc1 | 10% | -23 | -11% | 16µM* | 18µM* | ?
CC(=O)N1c2ccc(S(=O)(=O)NCCc3cccc(C)c3)cc2CC1C (stereo unspecified) | . | . | . | 15µM* | 15µM* | .
O=C(CSCc1cc(=O)c2cc(F)ccc2[nH]1)Nc1ccccc1Cl | . | . | . | -26% | ? | .
O=C(Nc1nccs1)c1ccc(S(=O)(=O)N2CCOCC2)cc1 | ? | 0 | ? | ? | 16µM* | -3%
Cc1cc(OCC(=O)OCC(=O)N(Cc2ccccc2)C(C)(C)C)ccc1Cl | . | 8 | . | -19% | -11% | .
CCc1ccc(N/C(N)=N/c2nc(CSc3ncccn3)cc(=O)[nH]2)cc1 | 22% | 54 | -9% | ? | 13µM* | ?
Cc1ccc2oc(-c3cccc(NC(=O)Cc4cccs4)c3)nc2c1 | -22% | 15 | -16% | -12% | -9% | ?
N#CCC(=O)Nc1sc2c(c1C(N)=O)CCCC2 | ? | -21 | 3% | -19% | -16% | -1%
COc1ccc(-c2ccc(C(=O)Nc3ccc(OC)nc3)c3occc23)c(C)c1 | . | 8 | . | 0.37µM* | 15µM* | .

Assay outcomes as filed in PubChem.
